SMN2 splice enh = qHTS Assay for Enhancers of SMN2 Splice Variant Expression; HEK293 SMN2-luciferase splicing reporter, luminescence, 30-36 h; Potency, µM (doses to about 46.1 µM), for the others: at the top dose activity change, positive = activation, actives largely listed as activators; 2.8% of 210,000 active; AID 1458, 2008; also: % of control where 0% means no effect; nearly all actives have a fitted effect of over 55% in size
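HEK293 cells carry an SMN2 […]–luciferase reporter in which exon 7 inclusion puts luciferase in frame. Cells were plated 10-12 h before compound addition, then incubated 30-36 h at 37C. ONE-Glo luminescence was read; sodium butyrate at 4.5 mM final served as control.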
NPC1 promoter act = qHTS Assay for NPC1 Promoter Activators; 2.4% of 320,000 active; Potency, µM (series often up to 9.22 µM), inactives show at the top dose activation, hits mostly activators; Huh7 NPC1 promoter luciferase reporter, 24 h; also: % of control where 0% means no effect; nearly all actives have a fitted effect of over 60% in size
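Stably transfected Huh7 (NPC1 promoter→luciferase), 1500 cells/well in Opti-MEM + 10% FBS, 2 h settle, then compound 24 h at 37 °C. Luminescence after 10 min with Amplite reagent.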
ELG1 genotoxic = qHTS screen for small molecules that induce genotoxicity in human embryonic kidney (HEK293T) cells expressing luciferase-tagged ELG1. Potency, µM (series often up to 46 µM), for the others: at the top dose activity change, positive = activation, hits mostly activators. 1.3% of 330,000 active. HEK293T ELG1-luciferase reporter, luminescence, 16 h; also: % of control where 0% means no effect; nearly all actives have a fitted effect of over 60% in size
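Quantitative HTS format in 1536-well plates. HEK293T ELG1-luciferase reporter cells receive test compound and are incubated 16 hr at 37 °C, 5% CO2; ONE-Glo added, 30 min room temperature, then luminescence read.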
Rab9 prom act = qHTS Assay for Rab9 Promoter Activators; Huh7 Rab9 promoter-luciferase reporter, luminescence, 24 h; 2.8% of 320,000 active; AID 485297, 2010; Potency, µM (highest dose often 9.22 µM), inactives show at the top dose activation, negative = inhibition, hits mostly activators; also: % of control where 0% means no effect; nearly all actives have a fitted effect of over 60% in size
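Cell-based reporter: Huh7 stable for Rab9 promoter-driven luciferase, plated in reduced-serum medium with 10% FBS at 1500 cells/well, compound-treated 24 h at 37 °C, luminescence read after 10 min reagent.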
KinaseGlo FLuc = Counterscreen for Luciferase (Kinase-Glo TM) Inhibition | 0.28% of 200,000 active | Luciferin 4-monooxygenase (Photuris pensylvanica), Q27757 | Kinase-Glo luciferase, ATP luminescence, 8 min | Potency, µM (top dose mostly 38.3 µM), without a hit: at the highest dose activity change, negative = inhibition, actives largely listed as inhibitors; also: % is scaled to controls: 0 for no effect and ±100 for the full control effect; nearly all actives have a fitted effect of over 60% in size
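Light output from Kinase-Glo luciferase with luciferin and 10 uM ATP in 50 mM imidazole pH 7.2, KCl, MgCl2, Tween 20, BSA; compound pin-delivered, 8-min ambient incubation, then luminescence read.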
FLuc counter = qHTS profiling assay for firefly luciferase inhibitor/activator using purifed enzyme and Km concentrations of substrates (counterscreen for miR-21 project) | 6.9% of 360,000 active | Luciferin 4-monooxygenase (Photinus pyralis), P08659 | Potency, µM (series often up to 57.5 µM), for the others: at the top dose activity change, negative = inhibition, most hits filed as inhibitors | purified FLuc, Km substrates, luminescence inhibition;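 also: plate controls were vehicle for no effect and reference inhibitor for full effect; nearly all actives have a fitted effect of over 55% in size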
Target sequence (P08659 whole entry, looked up): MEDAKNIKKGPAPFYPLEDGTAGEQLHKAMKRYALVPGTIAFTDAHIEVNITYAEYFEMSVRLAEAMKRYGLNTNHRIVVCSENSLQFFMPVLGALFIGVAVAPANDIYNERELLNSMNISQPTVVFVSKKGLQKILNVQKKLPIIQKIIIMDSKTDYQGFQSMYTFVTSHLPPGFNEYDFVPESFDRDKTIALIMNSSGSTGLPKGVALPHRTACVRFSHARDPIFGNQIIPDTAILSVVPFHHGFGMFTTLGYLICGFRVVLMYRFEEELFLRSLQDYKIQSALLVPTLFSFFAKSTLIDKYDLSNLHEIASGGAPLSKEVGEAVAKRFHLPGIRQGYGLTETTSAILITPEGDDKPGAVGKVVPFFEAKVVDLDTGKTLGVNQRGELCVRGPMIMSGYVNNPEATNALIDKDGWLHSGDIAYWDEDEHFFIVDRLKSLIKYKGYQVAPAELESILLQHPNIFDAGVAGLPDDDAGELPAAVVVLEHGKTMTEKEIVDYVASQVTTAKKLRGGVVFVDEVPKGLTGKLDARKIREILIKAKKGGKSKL
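Biochemical qHTS of compounds, final roughly 60 µM downward over six points, against 10 nM purified firefly luciferase using Km concentrations of substrates (10 uM D-luciferin, 10 uM ATP) in Tris acetate pH 7.5 buffer; luminescence output.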
An asterisk follows results filed as active; ? = inconclusive; · = not tested or not shown; [ ] = dose if it differs, or a comment. Hits are enriched below; roughly 7.5% of the tested compounds scored in any of these assays. Calls follow the shape of the dose curve; as a rule, active = well fitted curve in the direction sought with a large enough effect; inconclusive = small, poorly fitted or top-dose-only effect, or another doubt; inactive = no such curve, though single readings can be large; an effect the other way counts as inactive or inconclusive. Potency is read from the fitted curve at half-maximal effect.

SMILES	SMN2 splice enh	NPC1 promoter act	ELG1 genotoxic	Rab9 prom act	KinaseGlo FLuc	FLuc counter
COC(=O)[C@H](COC(C)(C)C)NC(=O)O[C@@H]1C(=O)c2cc(Br)ccc2O[C@H]1c1ccc2c(c1)OCO2	1.2%	·	·	·	0.3%	·
CC(=O)Nc1ccc(C(=O)NCCc2ccccc2)cc1	15.8µM*	?	?	?	0.9%	?
N#Cc1ccc(/C=N/NC(=S)Nc2ccc(S(=O)(=O)N3CCOCC3)cc2)cc1	·	-3.8%	-5.2%	-3.7%	·	-17.0%
CCCn1c(/C=C/c2cc[n+](C)cc2)nc2ccccc21	·	-4.7%	-2.3%	-2.2%	·	-1.3%
COc1ccc(CNc2ncnc3c2cnn3-c2ccc(C)c(C)c2)cc1	·	·	·	·	·	-7.2%
COc1ccc(-c2nn(-c3ccccc3)cc2/C=C/C(=O)N2CCOCC2)cc1OC	10.7%	0.3%	-1.1%	-2.0%	0.4%	23.9µM*
COc1ccc(-c2ccc(OC)c([C@H]3[C@H]4C=CC[C@@H](C)[C@@H]4C(=O)N3Cc3ccccc3)c2)cc1C	·	-7.9%	3.8%	-8.8%	·	0.0%
COC(=O)c1ccc2nc(-c3ccc(S(C)(=O)=O)cc3)cn2c1	3.8%	?	9.0%	?	-15.1%	23.9µM*
Cc1ncc(CO)c(CO)c1O	6.1%[20.6 µM]	-3.0%	1.8%	-5.1%	2.5%[17.1 µM]	5.3%
CCOC(=O)CNc1ccc(C(=O)OCC)cc1[N+](=O)[O-]	8.0%	-1.7%	4.0%	1.5%	-0.1%	-12.8%
O=C(NNc1nc2cc3c(cc2s1)OCO3)c1ccc(F)cc1	19.6%	3.1%	-3.2%	12.8%	1.1%	?
CC(C)c1nc2ccc(NC(=O)C3CCCCC3)cc2[nH]1	13.4%	0.2%	1.2%	-6.8%	-1.0%	?
Cc1ccc(NC(=O)C2CCCN(S(=O)(=O)c3c(C)n[nH]c3C)C2)cc1C (stereo not drawn)	-28.6%	·	·	·	·	1.7%
Nc1nc(-c2c[nH]c3ccccc23)cs1	?	11.8%	-1.8%	?	-6.6%	?
CSc1ccc(/C=C/C(=O)c2ccc(NC(=O)Cc3ccccc3)cc2)cc1	-10.0%	0.5%	-3.6%	4.1%	-1.1%	12µM*
O=C(N/N=C/c1cn(-c2cccs2)nc1-c1ccccc1)c1ccccc1Cl	20µM*	5.9%	5.1%	-2.8%	0.6%	12µM*
CCc1nnc(NC(=O)c2cc(-c3ccc(C)o3)nc3ccccc23)s1	·	-0.6%	-0.9%	2.2%	·	10.7µM*
Cc1cccc(-c2cc3nc4c(c(NCc5ccco5)n3n2)CCCC4)c1	23.7%	?	7.7%	3.16µM*	-2.6%	10.7µM*
O=C(Cc1ccccc1)Nc1ccc(NC(=O)c2ccco2)nc1	?	2.24µM*	?	2.51µM*	-8.2%	16.9µM*
COc1cccc(NC(=O)c2ccc3c(c2)OCO3)c1	·	0.501µM*	6.51µM*	0.447µM*	·	2.69µM*
Cc1ccc(NC(=S)N2CCOCC2)cc1	14.3%	-0.8%	0.1%	1.5%	-0.8%	?
N#C/C(=C\c1ccc(O)c(O)c1)C(=O)Nc1ccccc1	22.4µM*	22.8%[46.1 µM]	?	-21.4%[46.1 µM]	-4.4%	?
COc1ccc(Cl)cc1NC(=O)c1noc2c1CCc1ccccc1-2	-0.2%	·	·	·	·	-3.1%
COc1ccc(S(=O)(=O)Nc2ccc(-c3ccc4nncn4n3)cc2)c(OC)c1	·	-3.6%	1.4%	-0.9%	·	2.7%
Cc1c(CC(=O)NCC(C)C)c(=O)oc2cc3c(cc12)CCC(C)(C)O3	·	-5.8%	0.9%	26.4%	·	?
SMILES	SMN2 splice enh	NPC1 promoter act	ELG1 genotoxic	Rab9 prom act	KinaseGlo FLuc	FLuc counter
CCc1c(O)nc(SCC(=O)Nc2nc3ccccc3s2)n(-c2ccccc2)c1=O	·	-1.3%	0.4%	-1.8%	·	-7.5%
O=C(/C=C/c1cccc(Cl)c1)Nc1ccncc1	-0.9%	0.6%	2.9%	24.4%	-4.3%	16.9µM*
Cc1ccc(-c2nc3cc(N)ccc3o2)cc1Br	·	1.26µM*	2.91µM*	1.78µM*	·	1.9µM*
CCCOc1cccc(-c2cc(-c3n[nH]c(=S)n3CC)c3ccccc3n2)c1	-12.8%	-2.3%	-3.4%	-2.3%	-5.4%	16.9µM*
CSCCC(NS(=O)(=O)c1ccc2c(c1)oc(=O)n2C)C(=O)NCc1ccc(Cl)cc1 (stereo not drawn)	·	·	·	·	·	-0.4%
c1ccc(Nc2nc(-c3cccnc3)cs2)nc1	11.2µM*	1µM*	?	0.562µM*	-22.1%	1.51µM*
COc1ccc(C(=O)Nc2nc(CC(=O)NCCc3ccccc3)cs2)cc1	·	23.9%	-7.6%	29.7%	·	4.78µM*
COc1cccc(-c2nnc(SCC(=O)N3CCOCC3)o2)c1	21.3%	?	10.3%	3.98µM*	-0.3%	?
Cc1ccc(CNCc2ccccc2Cl)s1	-3.5%	·	·	·	·	-5.4%
NC(N)=NC(=O)c1nc(Cl)c(N2CCCCCC2)nc1N	8.2%	?	16.4µM*	?	-2.8%	4.26µM*
COc1cc2c(cc1C1NC(=S)NC(C)=C1C(N)=O)CCCC2 (stereo not drawn)	?	-7.5%	?	-1.7%	-1.6%	0.6%
CCOC(=O)N1CCN(C(=O)CN2C(=O)c3ccccc3S2(=O)=O)CC1	·	0.6%	?	16.1%	·	3.5%
O=C(Nc1cccc(O)c1)c1noc2c1CCc1ccccc1-2	?	?	1.16µM*	?	14.1µM*	0.477µM*
Cc1ccc(C)c(OCc2cc(C(=O)N3CCN(c4ccccc4)CC3)no2)c1	·	2.82µM*	29.5%	3.98µM*	·	19µM*
O=C(Nc1cccc(Cl)c1)c1cnc[nH]1	11.2µM*	3.98µM*	?	4.47µM*	·	-22.7%
COc1ccc(CC2=CC(=O)c3ccccc3C2=O)cc1	·	-5.1%	11.5%	16.7%	·	2.39µM*
Cn1nnc(NC(=S)NC(=O)c2cc3ccccc3o2)n1	·	2.5%	1.0%	9.7%	·	?
C/C(=N/NC(=O)c1ccc(C)s1)c1cccc(NC(=O)COc2ccc(Cl)cc2Cl)c1	5.5%	0.562µM*	17.0%	0.501µM*	-1.6%	2.13µM*
COCCNC(=O)CN1C(=O)COc2ccc(S(=O)(=O)N3CCOCC3)cc21	8.8%	·	·	·	·	1.1%
O=C(NCCc1ccccc1)c1ccc(Cl)nc1	11.2µM*	3.98µM*	?	2µM*	-1.3%	12µM*
O=C(O)c1cccc(OS(=O)(=O)c2cc(Br)ccc2Br)c1	·	8.2%	0.6%	0.9%	·	-13.3%

Bioassay records deposited in PubChem BioAssay by National Center for Advancing Translational Sciences (NCATS).
